# Shown are actives, neighbours in structure and some others; about 3.3% of the full set was active somewhere.
# VACV mCherry inh = inhibitors of vaccinia virus infection (mCherry reporter signal); Vaccinia virus mCherry reporter infection, fluorescence; Potency, µM (series often up to 36.5 µM), inactives show at the highest dose activity change, negative = inhibition, hits mostly inhibitors; actives 0.63% (n = 310,000); AID 720579; calls by dose curve; tested in A549 cells; also: nearly all actives have a fitted effect of over 35% in size
# VACV Venus inh = vaccinia inhibition (Venus reporter); actives 0.46% (n = 330,000); Vaccinia virus Venus reporter expression, fluorescence; AID 720580; Potency, µM (highest dose often 36.5 µM), without a hit: at the top dose activity change, negative = inhibition, actives largely listed as inhibitors; calls by dose curve; tested in A549 cells; also: nearly all actives have a fitted effect of over 30% in size
# HCV inhibitor = inhibitors of hepatitis C virus infection; Huh7.5.1 HCVcc-Cre infection, luciferase reporter, 44 h; Potency, µM (highest dose often 41.8 µM), without a hit: top-dose activity change, negative = inhibition, most hits filed as inhibitors; actives 3.4% (n = 340,000); AID 651820; active = well fitted inhibition curve with a large enough effect; inconclusive = small, poorly fitted or top-dose-only effect, or another doubt; inactive = no such curve, though single readings can be large or run the other way
#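 HCVcc-Cre virus at an moi near 0.5 was added right after compound to cells cultured 4 h from seeding (1,000 cells/well). Luciferase activity was determined 44 h later, 15 min after substrate addition at RT.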
# The depositor's hits bear a star; i = inactive; ? = inconclusive; nt = no result shown; [ ] = remark or other dose. % is scaled to controls: 0 for no effect and ±100 for the full control effect; potency is read from the fitted curve at half-maximal effect.
SMILES,VACV mCherry inh,VACV Venus inh,HCV inhibitor
O=C(NNC(=O)c1cccnc1SCc1cccc([N+](=O)[O-])c1)c1ccccn1,3.98µM*,?,?
O=C(Nc1cc(S(=O)(=O)N2CCOCC2)ccc1Cl)C1CCC1,-26.6%,-15.1%,?
Cc1cccc(CNc2ncnc3[nH]ncc23)c1,i,-15.4%,-24.1%
COC(=O)c1ccccc1NC(=O)c1ccccc1OC,nt,-14.5%,11.2µM*
O=C(N/N=C/c1cc(Br)cc(Br)c1O)c1ccncc1,7.94µM*,?,?
COc1ccc(S(=O)(=O)N2CCN(c3ccccc3)CC2)cc1,-7.7%,-9.3%,5.0%
O=C(Cc1cccs1)NCCSc1c(-c2ccc(Cl)cc2)[nH]c2ccccc12,11.2µM*,12.6µM*,12.6µM*
CC[C@H](C)C1OC(=O)[C@@H](C)[C@@H](CC)NC(=O)[C@H](C)N(C)C(=O)C(C)(C)C(=O)C(C)NC(=O)[C@H](Cc2ccc(OC)cc2)N(C)C(=O)[C@H](C(C)C)N(C)C(=O)CNC(=O)[C@H](CC(C)C)N(C)C(=O)CNC1=O (stereo partly drawn),0.891µM*,1µM*,nt
COc1ccc(NC(=O)c2cc(C3CC3)nc3c2cnn3C(C)C)cc1OC,nt,nt,10µM*
Cc1ccc(S(=O)(=O)CCC(=O)N(CCCN2CCOCC2)c2nc3ccccc3s2)cc1,14.1µM*,?,-13.3%
Cc1ccc2nc(Cl)cc(=O)n2c1,-11.2%,-9.3%,20.9%
O=C(CCCc1c[nH]c2ccccc12)N1CCN(S(=O)(=O)c2cccs2)CC1,nt,nt,12.6µM*
Cc1ccccc1C(=O)Nc1sc2c(c1C(=O)N1CCC(C)CC1)CCC(C)C2 (stereo not drawn),-13.4%,1.7%,nt
CCN1CSC(=S)N(Cc2ccccc2)C1,i,-10.5%,11.2µM*
COc1ccc(C(=O)N2CCC2(C)C(=O)NC(C)C)cc1OC (stereo not drawn),11.1%,4.2%,nt
COc1ccc(S(=O)(=O)NCCS(=O)(=O)N2CCN(c3ccccc3)CC2)cc1OC,-0.3%,-10.2%,nt
Cn1ccc(C(=O)NCC2CCC3(CCN(Cc4ccc(F)cc4F)CC3)O2)n1 (stereo not drawn),i,-10.7%,nt
CCN1CCN(Cc2ccc(NC(=O)c3ccc(C)c(NC(=O)c4ccno4)c3)cc2C(F)(F)F)CC1,-1.6%,?,-19.0%
S=C(NCc1ccco1)Nc1ccc(Cl)c(Cl)c1,-21.9%,?,-25.9%
O=C(CSc1nnc(Cn2nnc3ccccc32)o1)N(Cc1ccc(Cl)cc1)c1ccccc1,?,?,6.31µM*
O=C(OCc1ccccc1)c1cccc(-c2nnc(-c3ccccc3)o2)c1,nt,nt,-1.3%
COCC(=O)Nc1cc(Cl)ccc1C,-11.1%,0.2%,-2.6%
Cc1cccc(N=Nc2ccc(O)c3ncccc23)c1,14.1µM*,?,5.62µM*
COc1ccc(OC)c(NC(=O)CSc2ccc(-c3sc(C)nc3C)nn2)c1,-8.3%,-8.1%,nt
CC(C)CN(CCNC(=O)c1cc(-c2cccs2)nc2ccccc12)CC(C)C,-14.6%,-10.9%,nt
SMILES,VACV mCherry inh,VACV Venus inh,HCV inhibitor
CCOc1cc(/C=C/c2cccc[n+]2C)ccc1O,nt,nt,0.7%
Cc1nc2sccn2c1-c1csc(NCc2ccccc2)n1,?,?,11.2µM*
COc1ccccc1OCC(=O)NCC(c1ccc(Cl)cc1)N1CCCCC1 (stereo not drawn),-7.1%,-3.9%,nt
Cc1noc(/C=C/N(C)C)c1S(=O)(=O)N1CCCC(C(=O)Nc2ccccc2F)C1 (stereo not drawn),nt,nt,2.4%
Cc1nc2ncccn2c1-c1csc(Nc2ccc(S(N)(=O)=O)cc2)n1,nt,nt,-16.8%
CCn1nnc(-c2ccccc2NC(=O)c2cc(OC)cc(OC)c2)n1,-5.9%,-14.2%,?
COc1ccc(CCNC(=O)c2ccc(S(=O)(=O)N(C)c3ccccc3)cc2)cc1OC,i,-11.4%,?
O=C(CN1C(=O)c2ccccc2C1=O)NCC1Cc2cccc(-c3ncccn3)c2O1 (stereo not drawn),-15.3%,-12.9%,nt
CC(C)C(NC(=O)c1ccoc1)c1nnc2n1CCN(Cc1ccc3c(c1)Cc1ccccc1-3)CC2 (stereo not drawn),-6.9%,-2.8%,nt
O=[N+]([O-])c1cccc(COc2ccc(CN3CCCCC3)cc2)c1,-12.6%,-12.9%,-29.3%
Cc1cccc(C)c1NC(=O)CN(C)C(=O)C1CC1C (stereo not drawn),nt,nt,25.6%
Cc1cc(C)c(CN2CCN(CCCn3ccc(NC(=O)OCc4ccccc4)nc3=O)CC2)c(C)c1,?,?,7.94µM*
CC1CCCC(C)N1CC(O)COC1CCC(C(C)(C)C)CC1 (stereo not drawn),nt,nt,12.6µM*
COC(=O)C1C(=O)C(C(=O)/C=C/c2ccccc2)C(=O)CC1(C)C (stereo not drawn),11.2µM*,?,-6.5%
CCCc1c(C(=O)N/N=C(\C)c2ccccn2)nnn1-c1nonc1N,0.891µM*,?,nt
Cc1nc(NCc2cnn(C)c2C)sc1-c1ccn(CC2COc3ccccc3O2)n1 (stereo not drawn),-11.8%,-3.2%,nt
O=C(Nc1ccn(CCCN2CCN(c3ccccc3)CC2)c(=O)n1)OCc1ccccc1,-28.1%,?,nt
COc1ccc(OC)c(NC(=O)c2nnn(CC(=O)Nc3ccc4c(c3)OCO4)c2N)c1,nt,nt,-29.9%
CC(Sc1nnc(N)s1)C(=O)Nc1ccc2c(c1)OCCO2 (stereo not drawn),nt,nt,0.0%
O=C1CC(=O)CC(c2ccccc2)C1,i,6.8%,3.1%
O=C(c1cc(C2CC2)nn1-c1ccccc1)N1CCN(Cc2ccccc2F)CC1,i,-15.2%,4.5%
COc1cccc(/C=C2\Oc3ccc(O)cc3C2=O)c1O,-4.6%,63.5%,-5.4%
COc1ccc(/C=C2/CSC/C(=C/c3ccc(OC)c(OC)c3)C2=O)cc1OC,2.51µM*,?,?
O=c1c2ccccc2nc(/C=C/c2cc(Br)ccc2O)n1CCCO,11.2µM*,?,?
CC(=O)c1cccc(NS(=O)(=O)c2c(C)nc3sc(C)cn3c2=O)c1,-8.1%,-5.9%,nt
SMILES,VACV mCherry inh,VACV Venus inh,HCV inhibitor
O=C1NC(=O)N(c2ccccc2)C(=O)/C1=C\C=C\c1ccccc1,i[7.34 µM],-8.3%[7.34 µM],?
CCc1ccc2[nH]c3nc(N/N=C/c4ccc(O)cc4O)nnc3c2c1,1.78µM*,-24.8%,?
CCc1ccc(OCC(=O)N(Cc2ccc(C(C)C)cc2)C2CCS(=O)(=O)C2)cc1 (stereo not drawn),-11.8%,-15.7%,nt
COc1ccc(Cn2c(SCc3cc(C)ccc3C)nc3cc(OC)c(OC)cc3c2=N)cc1,nt,nt,2.82µM*
O=C1CC(N2CCN(c3ccc(F)cc3)CC2)C(=O)N1Cc1cccs1 (stereo not drawn),nt,-14.9%,-4.2%
COc1ccccc1CNc1nc(-c2ccco2)nn1S(=O)(=O)c1ccc2ccccc2c1,-16.3%,-11.7%,nt
O=S(=O)(c1ccccc1Cl)N1CCCC1c1nc(-c2ccc(Cl)cc2)no1 (stereo not drawn),nt,nt,10µM*
